The values that follow come from PubChem BioAssay (NCI).

The structures appear in SMILES notation. The panel holds about 79,000 compounds, 15% with a hit somewhere; the sample as a whole holds those more often. A number with no mark means an inactive call. The source made the active and inactive calls. Rule as the data show it: active = growth inhibition above about 70%; inactive = the rest.

The first experiment in a line: NCI Yeast Anticancer Drug Screen. Data for the sgs1 mgt1 strain (AID 161).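 Also: 0% = growth of cultures given vehicle only.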 As to conditions: S. cerevisiae sgs1 mgt1 strain, hits give high values; at 50.0 µM unless noted. In outline:
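Inhibition of yeast growth, normalised to vehicle-treated controls, is reported for a strain bearing genetic alterations in DNA damage repair.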
With `N#C/C(=C/c1ccccc1)c1ccccc1`, the growth inhibition was 24.6%.

On to `COc1ccc(/C(=N\NC(=S)NN)C(c2ccc(OC)cc2)C2C(=O)Oc3ccccc32)cc1` (stereo not given), for which the growth inhibition was 38.4%.

For `O=C1CCCc2[nH]ccc21`, the growth inhibition is -9.25%.

As to `C=C1CC2CC[C@@]34C[C@@H]5O[C@@H]6C(O[C@H]7CC[C@H](CC(=O)OC8[C@@H](C)C9OC%10C[C@]%11(C[C@@H]%12O[C@@]%13(C[C@@H](C)[C@@H]%12O%11)C[C@H](C)[C@@H]%11OC%12CC(C(O)CO)OC%12C[C@@H]%11O%13)OC%10CC9O[C@H]8C[C@H]8O[C@@H](CC[C@@H]1O2)C[C@@H](C)C8=C)O[C@@H]7[C@@H]6O3)C5O4` (stereo not given in full), the growth inhibition was 76.5% (active).

`O=C(OC1C2C=COC(OC3OC(CO)C(O)C(O)C3O)C2C2(CO)OC12)c1ccc(O)cc1` (stereo not given): the growth inhibition is 17.8%.

As to `CC1(C)N=C(N)N=C(N)N1c1ccc(N)cc1`, the growth inhibition is 2.75%.

Turning to `CC1(C)OCC2OC3(c4nc(C#N)c(N)o4)OC(C)(C)OC3C2O1` (stereo not given), the growth inhibition is -48%.

`O=C(c1ccccc1)C(F)S(=O)(=O)O` (stereo not given): the growth inhibition is -9.05%.

Regarding `O=C1OC(=O)C2C(Cl)C(Cl)C12` (stereo not given), the growth inhibition is 2.7%.

Regarding `CC(=O)[C@@]1(O)CC[C@H]2[C@@H]3CC[C@@H]4C[C@H](O)CC[C@]4(C)[C@H]3[C@H](O)C[C@@]21C`, the growth inhibition was 8%.

`N#CSc1ccc(NN)cc1`: the growth inhibition is 30.4%.

Turning to `O=S(=O)(Cc1nc2ccccc2[nH]1)Cc1nc2ccccc2[nH]1`, the growth inhibition was 14.8%.

As for `COc1ccc(NS(=O)(=O)c2ccc(NC(CNC(C)S(=O)(=O)O)S(=O)(=O)O)cc2)cc1` (stereo not given), the growth inhibition was 29.3%.

For `CNCCc1cn(C2OC(CO)C(O)C(O)C2O)cn1` (stereo not given), the growth inhibition is -22.3%.

For `COc1ccc2c(c1)[n+](=O)c(C(=O)C/C(=N/NC(=O)c1ccccc1O)C(=O)Nc1ccc(Cl)c(C(F)(F)F)c1)c(C)n2[O-]`, the growth inhibition is 14.5%.

Regarding `Cc1ccc(N2CCC(O)C2)cc1` (stereo not given), the growth inhibition was -7.05%.

For `CCC(=O)OC(CCC1CCCO1)CCC1CCCO1` (stereo not given), the growth inhibition is 3.75%.

As for `Cc1[nH]c(=O)cc2c1[nH]c1ccccc12`, the growth inhibition is -0.15%.

Consider `CCCOC(CCC(=O)NC(C)(C)C)CC(=O)NC(C)(C)C` (stereo not given), for which the growth inhibition was 6.9%.

As for `O=C(COCC(=O)N/N=C/C=C/c1ccccc1)N/N=C/C=C/c1ccccc1`, the growth inhibition is -0.65%.

Turning to `CC1CCCCN1Cc1ccccc1COC(=O)c1ccc([N+](=O)[O-])cc1Cl` (stereo not given), the growth inhibition is 49.9%.

As for `COC1C(OC(=O)c2ccc(C)[nH]2)C(O)C(Oc2ccc3c(O)c(NC(=O)c4c[nH]c(C(=O)Nc5c(O)c6ccc(OC7OC(C)(C)C(OC)C(OC(=O)c8ccc(C)[nH]8)C7O)c(C)c6oc5=O)c4C)c(=O)oc3c2C)OC1(C)C` (stereo not given), the growth inhibition is 15.2%.

As to `CCOCc1cccc2ccccc12`, the growth inhibition was -14.9%.

Take `CCOC(=O)C1=CC(C(=O)OCC)=C2C=CC=C3C=CC=C1N32`: the growth inhibition was 25.9%.

As to `O=C(c1cccs1)N(C(=S)N1CCN(c2ccccc2)CC1)C1CCCCC1`, the growth inhibition was -8%.

Turning to `CC1CC(C)(O)C2C3(C)CCCC2(COC3=O)C12CCC1(CCOC1=O)O2` (stereo not given), the growth inhibition is 25.3%.

`OCCCCC(O)CO` (stereo not given): the growth inhibition is -1.1%.

For `Cc1cc[nH]c(=O)c1[N+](=O)[O-]`, the growth inhibition was -2.85%.

As to `CC(C#N)C(=O)O` (stereo not given), the growth inhibition is -15.7%.

In the case of `CCc1ccc2c(-c3ccccc3)c3c(-c4ccccc4)c4ccccc4c(-c4ccccc4)c3c(-c3ccccc3)c2c1`, the growth inhibition is -5.8%.

`O=C(O)c1cccc2c(=O)c3ccccc3oc12`: the growth inhibition is -16.9%.

`Cc1cccc(C)c1NC(=O)Nc1ccccc1C(N)=O`: the growth inhibition was 35.5%.

Turning to `COc1ccc(C(=O)/C=C/N)c(OC)c1`, the growth inhibition was 5.45%.

With `O=C(O)C(F)(F)C(F)(F)C(F)(F)F`, the growth inhibition is -6.75%.

Take `O=C(O)NC(=O)c1cc([N+](=O)[O-])ccc1COC1CCCCO1` (stereo not given): the growth inhibition is 2.55%.

With `O=C1CN(c2cccc(C(F)(F)F)c2)C(=O)CN1/N=C/c1ccc[nH]1`, the growth inhibition was 9.45%.

Consider `Brc1cc(Br)cc(CN2CCOCC2)c1`, for which the growth inhibition was 49.6%.

In the case of `Nn1c(NNC(=O)C(=O)Nc2cc(Cl)c(Cl)cc2Cl)n[nH]c1=S`, the growth inhibition was -6.45%.

As to `COC(=O)C(Cc1ccc(N(C)C)cc1)(NC(=O)c1ccccc1)P(=O)(OC)OC` (stereo not given), the growth inhibition was -28.2%.

On to `N#CSC(C(=O)c1ccccc1)c1ccccc1` (stereo not given), for which the growth inhibition is 91.2% (active).

The next experiment is described as follows: NCI Yeast Anticancer Drug Screen. Data for the cln2 rad14 strain (AID 165).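 Also: 0% = growth equal to vehicle treated cultures.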 To be noted: S. cerevisiae cln2 rad14 strain, hits give high values; at 50.0 µM unless noted. In outline:
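Each compound was tested on cln2 rad14 yeast. Inhibition of growth was calculated against vehicle-exposed controls.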
With `N#C/C(=C/c1ccccc1)c1ccccc1`, the growth inhibition was 14.5%.

With `COc1ccc(/C(=N\NC(=S)NN)C(c2ccc(OC)cc2)C2C(=O)Oc3ccccc32)cc1` (stereo not given), the growth inhibition is -9.3%.

Take `O=C1CCCc2[nH]ccc21`: the growth inhibition was 64.6%.

For `C=C1CC2CC[C@@]34C[C@@H]5O[C@@H]6C(O[C@H]7CC[C@H](CC(=O)OC8[C@@H](C)C9OC%10C[C@]%11(C[C@@H]%12O[C@@]%13(C[C@@H](C)[C@@H]%12O%11)C[C@H](C)[C@@H]%11OC%12CC(C(O)CO)OC%12C[C@@H]%11O%13)OC%10CC9O[C@H]8C[C@H]8O[C@@H](CC[C@@H]1O2)C[C@@H](C)C8=C)O[C@@H]7[C@@H]6O3)C5O4` (stereo not given in full), the growth inhibition is 69.8%.

Turning to `O=C(OC1C2C=COC(OC3OC(CO)C(O)C(O)C3O)C2C2(CO)OC12)c1ccc(O)cc1` (stereo not given), the growth inhibition was 18.6%.

Turning to `CC1(C)N=C(N)N=C(N)N1c1ccc(N)cc1`, the growth inhibition is -36.8%.

For `CC1(C)OCC2OC3(c4nc(C#N)c(N)o4)OC(C)(C)OC3C2O1` (stereo not given), the growth inhibition is -1.7%.

In the case of `O=C(c1ccccc1)C(F)S(=O)(=O)O` (stereo not given), the growth inhibition is -25.8%.

On to `O=C1OC(=O)C2C(Cl)C(Cl)C12` (stereo not given), for which the growth inhibition was -37.6%.

With `CC(=O)[C@@]1(O)CC[C@H]2[C@@H]3CC[C@@H]4C[C@H](O)CC[C@]4(C)[C@H]3[C@H](O)C[C@@]21C`, the growth inhibition was -34.1%.

On to `N#CSc1ccc(NN)cc1`, for which the growth inhibition was -4.65%.

With `O=S(=O)(Cc1nc2ccccc2[nH]1)Cc1nc2ccccc2[nH]1`, the growth inhibition was -7.25%.

Consider `COc1ccc(NS(=O)(=O)c2ccc(NC(CNC(C)S(=O)(=O)O)S(=O)(=O)O)cc2)cc1` (stereo not given), for which the growth inhibition was 52.5%.

On to `CNCCc1cn(C2OC(CO)C(O)C(O)C2O)cn1` (stereo not given), for which the growth inhibition is -40.9%.

Regarding `COc1ccc2c(c1)[n+](=O)c(C(=O)C/C(=N/NC(=O)c1ccccc1O)C(=O)Nc1ccc(Cl)c(C(F)(F)F)c1)c(C)n2[O-]`, the growth inhibition is 8.75%.

`Cc1ccc(N2CCC(O)C2)cc1` (stereo not given): the growth inhibition was 4.95%.

Take `CCC(=O)OC(CCC1CCCO1)CCC1CCCO1` (stereo not given): the growth inhibition was 12.4%.

On to `Cc1[nH]c(=O)cc2c1[nH]c1ccccc12`, for which the growth inhibition was -44.2%.

For `CCCOC(CCC(=O)NC(C)(C)C)CC(=O)NC(C)(C)C` (stereo not given), the growth inhibition was 4.15%.

On to `O=C(COCC(=O)N/N=C/C=C/c1ccccc1)N/N=C/C=C/c1ccccc1`, for which the growth inhibition was 3.35%.

Take `CC1CCCCN1Cc1ccccc1COC(=O)c1ccc([N+](=O)[O-])cc1Cl` (stereo not given): the growth inhibition is 8.85%.

For `COC1C(OC(=O)c2ccc(C)[nH]2)C(O)C(Oc2ccc3c(O)c(NC(=O)c4c[nH]c(C(=O)Nc5c(O)c6ccc(OC7OC(C)(C)C(OC)C(OC(=O)c8ccc(C)[nH]8)C7O)c(C)c6oc5=O)c4C)c(=O)oc3c2C)OC1(C)C` (stereo not given), the growth inhibition was 24.7%.

`CCOCc1cccc2ccccc12`: the growth inhibition was 9%.

Regarding `CCOC(=O)C1=CC(C(=O)OCC)=C2C=CC=C3C=CC=C1N32`, the growth inhibition was -1.65%.

On to `O=C(c1cccs1)N(C(=S)N1CCN(c2ccccc2)CC1)C1CCCCC1`, for which the growth inhibition is 13.4%.

Consider `CC1CC(C)(O)C2C3(C)CCCC2(COC3=O)C12CCC1(CCOC1=O)O2` (stereo not given), for which the growth inhibition was 3.8%.

As to `OCCCCC(O)CO` (stereo not given), the growth inhibition was -8.65%.

Turning to `Cc1cc[nH]c(=O)c1[N+](=O)[O-]`, the growth inhibition is -25.7%.

`CC(C#N)C(=O)O` (stereo not given): the growth inhibition was -8.15%.

Regarding `CCc1ccc2c(-c3ccccc3)c3c(-c4ccccc4)c4ccccc4c(-c4ccccc4)c3c(-c3ccccc3)c2c1`, the growth inhibition was -28.4%.

As to `O=C(O)c1cccc2c(=O)c3ccccc3oc12`, the growth inhibition is 8.25%.

As for `Cc1cccc(C)c1NC(=O)Nc1ccccc1C(N)=O`, the growth inhibition was -6.75%.

`COc1ccc(C(=O)/C=C/N)c(OC)c1`: the growth inhibition was 20%.

Consider `O=C(O)C(F)(F)C(F)(F)C(F)(F)F`, for which the growth inhibition was 14.6%.

In the case of `O=C(O)NC(=O)c1cc([N+](=O)[O-])ccc1COC1CCCCO1` (stereo not given), the growth inhibition was -11.7%.

With `O=C1CN(c2cccc(C(F)(F)F)c2)C(=O)CN1/N=C/c1ccc[nH]1`, the growth inhibition was 15.8%.

Consider `Brc1cc(Br)cc(CN2CCOCC2)c1`, for which the growth inhibition is 48%.

With `Nn1c(NNC(=O)C(=O)Nc2cc(Cl)c(Cl)cc2Cl)n[nH]c1=S`, the growth inhibition was 23.8%.

In the case of `COC(=O)C(Cc1ccc(N(C)C)cc1)(NC(=O)c1ccccc1)P(=O)(OC)OC` (stereo not given), the growth inhibition is 1.9%.

Take `N#CSC(C(=O)c1ccccc1)c1ccccc1` (stereo not given): the growth inhibition was 89% (active).
